{"source": "PubChem BioAssay (NCATS)", "target": "Calcium and integrin-binding protein 1 (Homo sapiens) (UniProt Q99828)", "sequence (Q99828 whole entry, looked up)": "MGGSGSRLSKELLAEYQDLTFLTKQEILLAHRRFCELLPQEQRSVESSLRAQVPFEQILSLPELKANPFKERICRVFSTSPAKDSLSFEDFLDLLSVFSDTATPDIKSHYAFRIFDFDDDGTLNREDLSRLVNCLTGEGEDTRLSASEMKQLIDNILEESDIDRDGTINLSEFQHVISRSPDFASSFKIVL", "assay": "Primary qHTS for Identification of Calcium Integrin Binding Protein 1 (CIB1) Competitor (AID 1508620);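 note: GST tagged CIB1 binding a fluorescein labelled alphaIIb integrin peptide tracer; top concentration of the series differs between compounds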", "summary_of_the_method": "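CIB1-GST (1 uM final) and compound incubated 15 min at room temperature before adding FITC-alphaIIb peptide tracer (100 nM final). Competition for binding read by fluorescence polarization (ex 480, em 540) after another 15 min at room temperature.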", "note": "Results filed as inconclusive are left out. Where a call stands in place of a potency, no number is given. Calls of active or inactive are those of the source. Calls come from the whole dose curve; as a rule, active = well fitted inhibition curve with a large enough effect; inconclusive = small, poorly fitted or top-dose-only effect; inactive = flat fitted curve, though single readings scatter.", "data": [{"smiles": "CCCN(Cc1cccs1)c1ncnc2ccc(-c3ccc4c(c3)OCO4)cc12", "values": [{"measurement": "Potency", "result": "inactive"}]}, {"smiles": "CS(=O)(=O)/C=C/c1nc(Nc2cc(F)cc(F)c2)c2ncn(CC(F)F)c2n1", "values": [{"measurement": "Potency", "result": "inactive"}]}, {"smiles": "O=C(Cc1ccc(Cl)c(Cl)c1)Nc1ccc(S(=O)(=O)Nc2cccc(O)c2)cc1", "values": [{"measurement": "Potency", "result": "inactive"}]}, {"smiles": "Cc1ccc(-n2c(=O)ccc(=O)n2CC(=O)NCCc2ccccc2)cc1", "values": [{"measurement": "Potency", "result": "inactive"}]}, {"smiles": "CC(=O)Nc1sc2c(c1-c1cccnc1)CCNC2", "values": [{"measurement": "Potency", "result": "inactive"}]}, {"smiles": "Cc1nc2ccccn2c1C(O)(c1ccccc1)c1ccccc1", "values": [{"measurement": "Potency", "result": "inactive"}]}, {"smiles": "Cc1cnc(-c2ccccc2C(C)C)nc1NCC1CCN(c2cccnc2)CC1", "values": [{"measurement": "Potency", "result": "inactive"}]}, {"smiles": "Cc1cc(C)nc(NC(=S)N2CCN(c3ccc4occc4c3)CC2)c1", "values": [{"measurement": "Potency", "result": "inactive"}]}, {"smiles": "Cc1ccccc1C(=O)N1CCc2cc(-c3cccc(NC(=O)Cc4ccc5c(c4)OCO5)c3)ccc21", "values": [{"measurement": "Potency", "result": "inactive"}]}, {"smiles": "Cc1ccc(CNc2ccc(N3CCN(C(=O)OC(C)(C)C)CC3=O)cc2)cc1", "values": [{"measurement": "Potency", "result": "inactive"}]}, {"smiles": "Cc1ccnc(NC(=S)N2CC3CN(c4ncc(C(F)(F)F)cc4Cl)CC3C2)c1", "note": "(stereo not given)", "values": [{"measurement": "Potency", "result": "inactive"}]}, {"smiles": "FC(F)(F)c1ccccc1-c1nc(NCc2ccc(-c3cccc(Cl)c3)cc2)c2ccccc2n1", "values": [{"measurement": "Potency", "result": "inactive"}]}, {"smiles": "N#Cc1nc(Nc2ccc(C(F)(F)F)cc2)nc(NC2CCCC2)n1", "values": [{"measurement": "Potency", "result": "inactive"}]}, {"smiles": "CC(=O)NC(c1ccco1)c1cc(Cl)c2ccc(N3CCCCC3)nc2c1O", "note": "(stereo not given)", "values": [{"measurement": "Potency", "result": "inactive"}]}, {"smiles": "c1csc(CNc2ccc(N3CCCCC3)cc2)c1", "values": [{"measurement": "Potency", "result": "inactive"}]}, {"smiles": "Fc1ccc(-c2ccc(CNc3nc(-c4ccccc4C(F)(F)F)nc4ccccc34)cc2)cc1", "values": [{"measurement": "Potency", "result": "inactive"}]}, {"smiles": "O=C(Cc1ccc(Cl)c(Cl)c1)Nc1ccc(S(=O)(=O)Nc2cncnc2)cc1", "values": [{"measurement": "Potency", "result": "inactive"}]}, {"smiles": "COc1ccc(C2=Nn3c(nnc3-c3cc(OC)ccc3OC)SC2)c(OC)c1", "values": [{"measurement": "Potency", "result": "inactive"}]}, {"smiles": "CC(C)(C)OC(=O)NCc1nnc(C(C(=O)OCc2ccccc2)c2ccccc2)s1", "note": "(stereo not given)", "values": [{"measurement": "Potency", "result": "inactive"}]}, {"smiles": "Cc1cc(C)nc(NC(=S)N2CCN(c3cc(Br)cc(C(F)(F)F)c3)CC2)c1", "values": [{"measurement": "Potency", "result": "inactive"}]}, {"smiles": "O=S(=O)(Nc1cccc2cccnc12)c1ccc2ccccc2c1", "values": [{"measurement": "Potency", "result": "inactive"}]}, {"smiles": "Nc1ccc(S(=O)(=O)N2CCN(S(=O)(=O)c3ccc4c(c3)OCCO4)CC2)cc1", "values": [{"measurement": "Potency", "result": "inactive"}]}, {"smiles": "O=C(Nc1cccc(C(F)(F)F)c1)c1cccs1", "values": [{"measurement": "Potency", "result": "inactive"}]}, {"smiles": "CC(Nc1ncnc2ccc(-c3ccc4c(c3)OCO4)cc12)c1ccco1", "note": "(stereo not given)", "values": [{"measurement": "Potency", "result": "inactive"}]}, {"smiles": "c1ccc(-c2nc(NCc3ccc(-c4cccnc4)cc3)c3ccccc3n2)cc1", "values": [{"measurement": "Potency", "result": "inactive"}]}, {"smiles": "O=C1CCc2cc(S(=O)(=O)Nc3cccc(F)c3)ccc2N1", "values": [{"measurement": "Potency", "result": "inactive"}]}, {"smiles": "COc1cccc(CN2C(=O)c3ccccc3NC2c2ccc(OC)c(COc3c(C)cc(NC(C)=O)cc3C)c2)c1", "note": "(stereo not given)", "values": [{"measurement": "Potency", "result": "inactive"}]}, {"smiles": "COc1cc(O)c(C(CC(=O)N2CCC(c3ccccc3)CC2)c2ccc(OC)c(OC)c2)c(OC)c1", "note": "(stereo not given)", "values": [{"measurement": "Potency", "result": "inactive"}]}, {"smiles": "COc1ccc2cc3cc(C(=O)Nc4ccc(F)cc4)sc3nc2c1", "values": [{"measurement": "Potency", "result": "inactive"}]}, {"smiles": "Cc1cc(C)nc(NC(=S)N2CCN(c3ccc4nncn4c3)CC2)c1", "values": [{"measurement": "Potency", "result": "inactive"}]}, {"smiles": "CC(=O)Nc1sc2c(c1-c1cccc(F)c1)CCNC2", "values": [{"measurement": "Potency", "result": "inactive"}]}, {"smiles": "c1nc(NCCC2CCCO2)c2cc(-c3ccc4c(c3)OCO4)ccc2n1", "note": "(stereo not given)", "values": [{"measurement": "Potency", "result": "inactive"}]}, {"smiles": "Cc1cccc(C(=O)NCC(=O)OC(C(=O)Nc2cc(C(F)(F)F)ccc2Cl)c2ccccc2)c1", "note": "(stereo not given)", "values": [{"measurement": "Potency", "result": "inactive"}]}, {"smiles": "O=C1Cc2cc(S(=O)(=O)N3CCN(c4ccc(C(F)(F)F)cc4)CC3)ccc2N1", "values": [{"measurement": "Potency", "result": "inactive"}]}, {"smiles": "O=C1CCc2cc(S(=O)(=O)NCc3ccccc3)ccc2N1", "values": [{"measurement": "Potency", "result": "inactive"}]}, {"smiles": "O=C(COC(=O)CNC(=O)C1CCCCC1)Nc1ccccc1Cl", "values": [{"measurement": "Potency", "result": "inactive"}]}, {"smiles": "CN(C)CC(=O)NC1CCCc2c1cnn2-c1ccc(F)cc1F", "note": "(stereo not given)", "values": [{"measurement": "Potency", "result": "inactive"}]}, {"smiles": "Cc1ccccc1NS(=O)(=O)c1ccc2c(c1)CCC(=O)N2", "values": [{"measurement": "Potency", "result": "inactive"}]}, {"smiles": "Cc1cccc(CNc2ncnc3ccc(-c4cccc(Cl)c4)cc23)c1", "values": [{"measurement": "Potency", "result": "inactive"}]}, {"smiles": "O=S(=O)(c1cccc(Br)c1)N1CCN(S(=O)(=O)c2ccc3c(c2)OCCO3)CC1", "values": [{"measurement": "Potency", "result": "inactive"}]}, {"smiles": "Clc1ccc(CSc2nc3ncc(Br)cc3[nH]2)cc1", "values": [{"measurement": "Potency", "result": "inactive"}]}, {"smiles": "Cc1cc(C)nc(NC(=S)N2CCN(c3nncs3)CC2)c1", "values": [{"measurement": "Potency", "result": "inactive"}]}, {"smiles": "Cc1ccc2c(c1)/C(=C\\c1cc(Cl)c(O)c(Cl)c1)C(=O)N2", "values": [{"measurement": "Potency", "result": "inactive"}]}, {"smiles": "CN(C)c1cccc(NS(=O)(=O)c2ccc(NC(=O)Cc3ccc(Cl)c(Cl)c3)cc2)c1", "values": [{"measurement": "Potency", "result": "inactive"}]}, {"smiles": "O=C(Nc1ccc(F)nc1)Nc1nnc(-c2ccncc2)s1", "values": [{"measurement": "Potency", "result": "inactive"}]}, {"smiles": "Cc1nnc(-c2ccccc2[N+](=O)[O-])n1CCCn1ccnc1", "values": [{"measurement": "Potency", "result": "inactive"}]}, {"smiles": "NC(=O)c1c(NC(=O)C2CCCO2)sc2c1CCCC2", "note": "(stereo not given)", "values": [{"measurement": "Potency", "result": "inactive"}]}, {"smiles": "COc1cc(O)c(C(CC(=O)N2CCC[C@H](C)C2)c2ccc3c(c2)OCO3)c(OC)c1", "note": "(stereo not given in full)", "values": [{"measurement": "Potency", "result": "inactive"}]}, {"smiles": "Oc1c(CNc2ccccc2)cc(COCc2ccccc2)c2cccnc12", "values": [{"measurement": "Potency", "result": "inactive"}]}, {"smiles": "COc1cccc(N2C(=O)c3ccccc3C2=O)n1", "values": [{"measurement": "Potency", "result": "inactive"}]}, {"smiles": "O=C(/C=C/c1cccc(Cl)c1)Nc1cccc([S+](=O)([O-])Nc2ccccc2F)c1", "values": [{"measurement": "Potency", "result": "inactive"}]}, {"smiles": "N#Cc1ccc(Nc2nn3c(=O)c4ccccc4nc3s2)cc1", "values": [{"measurement": "Potency", "result": "inactive"}]}, {"smiles": "COc1cccc(C2c3c(ncn(-c4cccc(Br)c4)c3=N)Oc3ccc4ccccc4c32)c1", "note": "(stereo not given)", "values": [{"measurement": "Potency", "result": "inactive"}]}, {"smiles": "COc1ccccc1C1=Nn2c(nnc2-c2cccc(OC)c2OC)SC1", "values": [{"measurement": "Potency", "result": "inactive"}]}, {"smiles": "CCn1cnc2c(Nc3ccc(Cc4cccnc4)cc3)nc(C#N)nc21", "values": [{"measurement": "Potency", "result": "inactive"}]}, {"smiles": "CCCCN(C)C(=O)Cn1nc(-c2ccc(C(C)(C)C)cc2)ccc1=O", "values": [{"measurement": "Potency", "result": "inactive"}]}, {"smiles": "NC(=O)c1cccc(-c2noc(-c3ccccc3C(F)(F)F)n2)c1", "values": [{"measurement": "Potency", "result": "inactive"}]}, {"smiles": "Cc1sc(NC(=O)Cc2ccc3c(c2)OCO3)nc1-c1ccc2c(c1)CCN2C(=O)C1CCCCC1", "values": [{"measurement": "Potency", "result": "inactive"}]}, {"smiles": "C[C@@](Cc1ccccc1)(C(=O)O)N1C(=O)c2ccc(C(=O)O)cc2C1=O", "values": [{"measurement": "Potency", "result": "inactive"}]}, {"smiles": "O=C(Nc1cccc(C(=O)O)c1)Nc1nnc(-c2ccncc2)s1", "values": [{"measurement": "Potency", "result": "inactive"}]}]}
